The source of these data is PubChem BioAssay.

SMILES strings stand for the structures. For some assays here: Potency and affinity values are given separately. Active and inactive are the calls of the source. Where a call stands in place of a potency, no number is given. Unless noted, the rule behind the calls is not given here.

System in one experiment: not listed separately
Description: inhibition of 3D7 malaria parasite growth – strain 3D7 (AID 2306). The note with it: P. falciparum 3D7 erythrocytic growth, LDH absorbance, 72 h; at 2 µM; hits give high values.
Turning to `CCCc1cc(Cc2cnc(N)nc2N)ccc1OCCCCCC(=O)O`, the growth inhibition is 97% (active).
`CC(C)(C)c1nn(-c2ccc(Cl)cc2)c2[nH]c(=O)c(CNC3CCCC3)cc12`: the growth inhibition was 99% (active).
As for `O=C(c1ccco1)N1CCN(c2nc(-c3ccc(Cl)cc3)nc3ccccc23)CC1`, the growth inhibition is 96% (active).
In the case of `CC(C)CCN1CCC(Oc2ccc(NC(=O)c3ccccc3)cc2Cl)CC1`, the growth inhibition was 87% (active).
`COc1cccc(-c2nn(C)c3sc(C(=O)Nc4cccnc4)cc23)c1`: the growth inhibition is 86% (active).
Take `Cc1cccc(C)c1C1CCN(C2CCC(NC(=O)/C=C/c3ccccc3)CC2)CC1` (stereo not given): the growth inhibition is 100% (active).
Regarding `Cc1ccnc(Nc2nc(-c3ccccn3)cs2)c1`, the growth inhibition was 100% (active).
Consider `NC1=NC2(CCCCC2)N(OCCCOc2cc(Cl)c(Cl)cc2Cl)C(N)=N1`, for which the growth inhibition was 94% (active).
Turning to `O=C(NCc1ccc(Cl)cc1)c1ccc(CN2CCCN(Cc3cccc(O)c3)CC2)cc1`, the growth inhibition is 82% (active).
For `CS(=O)(=O)NCCCNCc1ccc(-c2ccc(-c3nc4ccc(C(F)(F)F)cc4[nH]3)s2)cc1`, the growth inhibition is 99% (active).
Still for that read-out and setting: under `CNC(=S)NCc1cnc2ccccn12` stands 97% (active).
For the compound `Cn1cnc2nc(NCCc3ccccc3)nc(NCc3cccc4ccccc34)c21`, the growth inhibition is 95% (active).
With `CCOC(=O)c1cn(CC)c2cc(N(C)CCc3ccc(OC)c(OC)c3)c(F)cc2c1=O`, the growth inhibition is 92% (active).
Take `Cc1cccc2[nH]c(-c3ccc(-c4cccc(CNCc5cnn(-c6ccccc6)n5)c4)s3)nc12`: the growth inhibition was 98% (active).
Regarding `N=c1c2c(n(Cc3cccc(Cl)c3)c3c1CCC3)CCCC2`, the growth inhibition was 97% (active).
`O=C(Nc1ccccc1Br)N[C@@H]1CCN(c2ccnc3ccccc23)C1`: the growth inhibition is 91% (active).
Turning to `Cc1[nH]c(C)c(-c2ccc(-c3ccccc3F)nc2)c(=O)c1Br`, the growth inhibition was 97% (active).
With `CC(=O)c1c(Cc2cccc(C(F)(F)F)c2)c[nH]c1C`, the growth inhibition is 94% (active).
Consider `Cc1cc(NC2CCN(CC3CCCCC3)C2)nc(Nc2ccc(Br)cc2)n1` (stereo not given), for which the growth inhibition was 101% (active).
Take `Cc1cccc2c(CON3C(N)=NC(N)=NC3(C)C)cccc12`: the growth inhibition is 94% (active).
Take `CCC(CC)(Cc1ccccc1)NC(=O)[C@H](Cc1ccc(OC)c(OC)c1)Nc1ccc(C#N)c2ccccc12`: the growth inhibition is 90% (active).
Turning to `O=C(C=Cc1ccc(Cl)c(Cl)c1)NCCCCCN1CCC(CCNC(=O)/C=C/c2ccccc2)CC1`, the growth inhibition is 97% (active).
With `O=C(Nc1cccc(C(F)(F)F)c1)c1cccc(S(=O)(=O)NC2CCCN(CC3CCCCC3)C2)c1` (stereo not given), the growth inhibition is 97% (active).
Turning to `Cc1cc(NC(=O)c2cc(Br)ccc2Cl)n(-c2nc(C)c(C)c(=O)[nH]2)n1`, the growth inhibition is 91% (active).
In the case of `CN(C(=O)/C=C/c1ccccc1F)C1CCN(CCCCCNC(=O)/C=C/c2ccc(Cl)c(Cl)c2)CC1`, the growth inhibition is 89% (active).
With `CC1CN(Cc2ccc(-c3cccc(-c4nc5ccc(F)cc5[nH]4)c3)cc2)CC(C)O1` (stereo not given), the growth inhibition is 93% (active).
Turning to `CC(C)C[C@@H](CNC[C@H](CC(C)C)NC(=O)OC(C)(C)C)NC(=O)OC(C)(C)C`, the growth inhibition was 88% (active).
As to `CCNC(=O)N[C@@H]1CN[C@@H](C#Cc2cc3c(Nc4ccc(OCc5cccc(F)c5)c(Cl)c4)ncnc3s2)C1`, the growth inhibition is 85% (active).
As for `CC(C)N1CCN(C(CN2CCN(CCCOc3ccc4ccccc4c3)CC2)c2ccc(F)cc2)CC1` (stereo not given), the growth inhibition is 101% (active).
As for `CN(C)C(=NCCCCCCN=C(NC(N)=NCc1ccc(Cl)c(Cl)c1)N(C)C)NC(N)=NCc1ccc(Cl)c(Cl)c1`, the growth inhibition is 93% (active).
Regarding `CCn1c2ccccc2c2cc(C=NNc3cc(C)nc4ccccc34)ccc21`, the growth inhibition was 102% (active).
For the compound `CS(=O)(=O)CCN(CCS(C)(=O)=O)Cc1ccc(-c2ccc3ncnc(Nc4ccc(OCc5cccc(F)c5)c(Cl)c4)c3c2)o1`, the growth inhibition is 90% (active).
Turning to `O=C(NC1CCCC1)c1ccc(N2CCC(NCc3cc4cc(Cl)ccc4[nH]3)CC2)cc1`, the growth inhibition was 91% (active).
As for `COc1ccccc1C1CCN(CCN2CCC(NC(=O)c3ccc(-c4ccc(C#N)cc4)cc3)CC2)CC1`, the growth inhibition is 99% (active).
With `O=C(NC1CCN(Cc2ccc(F)cc2)CC1)c1ccc(-c2cccc(C(F)(F)F)c2)s1`, the growth inhibition was 83% (active).
The same measure, in the same setting: under `O=C(Nc1ccc(Br)cc1)N(CCN1CCOCC1)CC(O)COc1ccc(Cl)c(F)c1` (stereo not given) stands 98% (active); under `NC(=O)c1ccc(NCC(=O)Nc2cccc(-c3cccc(-c4nc5ccc(C(F)(F)F)cc5[nH]4)c3)c2)cc1`, 99% (active); under `CC(=O)Nc1cccc(-c2cn(-c3ccc(OCc4cccc(F)c4)c(Cl)c3)c3ncncc23)c1`, 100% (active).
On to `CCCc1ccc(NC(=O)c2ccc(CN3CCCN(Cc4cccc(O)c4)CC3)cc2)cc1`, for which the growth inhibition is 101% (active).
Regarding `Cc1ccc(C)c(NC(=O)Nc2ccc(Nc3nc(C)cc(N4CCOCC4)n3)cc2)c1`, the growth inhibition is 98% (active).

For a further experiment, the target named is Calcium-dependent protein kinase 1 (Plasmodium falciparum (isolate 3D7)) (UniProt P62344). Description: PfCDPK1 kinase inhibitors, biochemical, TCAMS library (AID 1159585; cut-off not given, nearly all actives have IC50 up to about 0.98 µM;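 note: inhibitors leave more ATP so luminescence rises with inhibition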). The note with it: recombinant PfCDPK1, Kinase-Glo ATP depletion luminescence.
Chain of Calcium-dependent protein kinase 1 (Plasmodium falciparum (isolate 3D7)) (P62344 whole entry, looked up): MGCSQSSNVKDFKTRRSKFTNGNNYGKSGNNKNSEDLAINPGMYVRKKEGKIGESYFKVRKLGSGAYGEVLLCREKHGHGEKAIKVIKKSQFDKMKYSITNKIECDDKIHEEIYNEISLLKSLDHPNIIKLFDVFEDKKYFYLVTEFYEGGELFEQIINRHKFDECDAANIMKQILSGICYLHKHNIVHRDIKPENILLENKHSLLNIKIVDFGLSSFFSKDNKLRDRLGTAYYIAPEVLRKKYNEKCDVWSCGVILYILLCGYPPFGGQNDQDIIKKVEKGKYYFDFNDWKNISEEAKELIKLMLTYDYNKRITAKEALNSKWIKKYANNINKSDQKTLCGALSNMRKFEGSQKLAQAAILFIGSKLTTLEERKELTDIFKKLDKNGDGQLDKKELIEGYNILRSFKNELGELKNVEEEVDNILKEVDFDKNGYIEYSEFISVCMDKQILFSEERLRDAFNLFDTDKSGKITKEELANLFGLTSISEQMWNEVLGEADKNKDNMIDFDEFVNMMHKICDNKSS
Turning to `CCCc1cc(Cc2cnc(N)nc2N)ccc1OCCCCCC(=O)O`, the result was inactive.
On the same count and under the same terms, with `CC(C)(C)c1nn(-c2ccc(Cl)cc2)c2[nH]c(=O)c(CNC3CCCC3)cc12` the entry was “inactive”; with `O=C(c1ccco1)N1CCN(c2nc(-c3ccc(Cl)cc3)nc3ccccc23)CC1`, “inactive”; with `CC(C)CCN1CCC(Oc2ccc(NC(=O)c3ccccc3)cc2Cl)CC1`, “inactive”.
Still for that read-out and setting: with `COc1cccc(-c2nn(C)c3sc(C(=O)Nc4cccnc4)cc23)c1` the entry was “inactive”; with `Cc1cccc(C)c1C1CCN(C2CCC(NC(=O)/C=C/c3ccccc3)CC2)CC1` (stereo not given), “inactive”; with `Cc1ccnc(Nc2nc(-c3ccccn3)cs2)c1`, “inactive”.
In the case of `NC1=NC2(CCCCC2)N(OCCCOc2cc(Cl)c(Cl)cc2Cl)C(N)=N1`, the result was inactive.
In the case of `O=C(NCc1ccc(Cl)cc1)c1ccc(CN2CCCN(Cc3cccc(O)c3)CC2)cc1`, the result was inactive.
Same read-out and setting: under `CS(=O)(=O)NCCCNCc1ccc(-c2ccc(-c3nc4ccc(C(F)(F)F)cc4[nH]3)s2)cc1` stands “inactive”; under `CNC(=S)NCc1cnc2ccccn12`, “inactive”.
Regarding `Cn1cnc2nc(NCCc3ccccc3)nc(NCc3cccc4ccccc34)c21`, the outcome was inactive.
Regarding `CCOC(=O)c1cn(CC)c2cc(N(C)CCc3ccc(OC)c(OC)c3)c(F)cc2c1=O`, the outcome was inactive.
For the compound `Cc1cccc2[nH]c(-c3ccc(-c4cccc(CNCc5cnn(-c6ccccc6)n5)c4)s3)nc12`, the result was inactive.
Still for that read-out and setting: with `N=c1c2c(n(Cc3cccc(Cl)c3)c3c1CCC3)CCCC2` the entry was “inactive”; with `O=C(Nc1ccccc1Br)N[C@@H]1CCN(c2ccnc3ccccc23)C1`, “inactive”.
Still for that read-out and setting: under `Cc1[nH]c(C)c(-c2ccc(-c3ccccc3F)nc2)c(=O)c1Br` stands “inactive”.
With `CC(=O)c1c(Cc2cccc(C(F)(F)F)c2)c[nH]c1C`, the outcome was inactive.
With `Cc1cc(NC2CCN(CC3CCCCC3)C2)nc(Nc2ccc(Br)cc2)n1` (stereo not given), the result was inactive.
`Cc1cccc2c(CON3C(N)=NC(N)=NC3(C)C)cccc12`: the result was inactive.
Turning to `CCC(CC)(Cc1ccccc1)NC(=O)[C@H](Cc1ccc(OC)c(OC)c1)Nc1ccc(C#N)c2ccccc12`, the result was inactive.
With `O=C(C=Cc1ccc(Cl)c(Cl)c1)NCCCCCN1CCC(CCNC(=O)/C=C/c2ccccc2)CC1`, the outcome was inactive.
On to `O=C(Nc1cccc(C(F)(F)F)c1)c1cccc(S(=O)(=O)NC2CCCN(CC3CCCCC3)C2)c1` (stereo not given), for which the result was inactive.
Same read-out and setting: under `Cc1cc(NC(=O)c2cc(Br)ccc2Cl)n(-c2nc(C)c(C)c(=O)[nH]2)n1` stands “inactive”; under `CN(C(=O)/C=C/c1ccccc1F)C1CCN(CCCCCNC(=O)/C=C/c2ccc(Cl)c(Cl)c2)CC1`, “inactive”.
With `CC1CN(Cc2ccc(-c3cccc(-c4nc5ccc(F)cc5[nH]4)c3)cc2)CC(C)O1` (stereo not given), the outcome was inactive.
Consider `CC(C)C[C@@H](CNC[C@H](CC(C)C)NC(=O)OC(C)(C)C)NC(=O)OC(C)(C)C`, for which the result was inactive.
On to `CCNC(=O)N[C@@H]1CN[C@@H](C#Cc2cc3c(Nc4ccc(OCc5cccc(F)c5)c(Cl)c4)ncnc3s2)C1`, for which the result was inactive.
For `CC(C)N1CCN(C(CN2CCN(CCCOc3ccc4ccccc4c3)CC2)c2ccc(F)cc2)CC1` (stereo not given), the result was inactive.
Regarding `CN(C)C(=NCCCCCCN=C(NC(N)=NCc1ccc(Cl)c(Cl)c1)N(C)C)NC(N)=NCc1ccc(Cl)c(Cl)c1`, the result was inactive.
As to `CCn1c2ccccc2c2cc(C=NNc3cc(C)nc4ccccc34)ccc21`, the outcome was inactive.
Same read-out and setting: under `CS(=O)(=O)CCN(CCS(C)(=O)=O)Cc1ccc(-c2ccc3ncnc(Nc4ccc(OCc5cccc(F)c5)c(Cl)c4)c3c2)o1` stands “inactive”.
On to `O=C(NC1CCCC1)c1ccc(N2CCC(NCc3cc4cc(Cl)ccc4[nH]3)CC2)cc1`, for which the result was inactive.
On to `COc1ccccc1C1CCN(CCN2CCC(NC(=O)c3ccc(-c4ccc(C#N)cc4)cc3)CC2)CC1`, for which the result was inactive.
Regarding `O=C(NC1CCN(Cc2ccc(F)cc2)CC1)c1ccc(-c2cccc(C(F)(F)F)c2)s1`, the result was inactive.
For the compound `O=C(Nc1ccc(Br)cc1)N(CCN1CCOCC1)CC(O)COc1ccc(Cl)c(F)c1` (stereo not given), the result was inactive.
For the compound `NC(=O)c1ccc(NCC(=O)Nc2cccc(-c3cccc(-c4nc5ccc(C(F)(F)F)cc5[nH]4)c3)c2)cc1`, the result was inactive.
Regarding `CC(=O)Nc1cccc(-c2cn(-c3ccc(OCc4cccc(F)c4)c(Cl)c3)c3ncncc23)c1`, the outcome was inactive.
Same read-out and setting: under `CCCc1ccc(NC(=O)c2ccc(CN3CCCN(Cc4cccc(O)c4)CC3)cc2)cc1` stands “inactive”; under `Cc1ccc(C)c(NC(=O)Nc2ccc(Nc3nc(C)cc(N4CCOCC4)n3)cc2)c1`, “inactive”.
